D1 agonist: agonists of human D1 dopamine receptor; P21728; HEK293 T-REx D1 cells, calcium flux, agonist mode; activation, % at 2 µM; 1% of 360,000 active; AID 504660; in the data active means activation above about 30%; further: 0% is about no effect
Target sequence (P21728 whole entry, looked up): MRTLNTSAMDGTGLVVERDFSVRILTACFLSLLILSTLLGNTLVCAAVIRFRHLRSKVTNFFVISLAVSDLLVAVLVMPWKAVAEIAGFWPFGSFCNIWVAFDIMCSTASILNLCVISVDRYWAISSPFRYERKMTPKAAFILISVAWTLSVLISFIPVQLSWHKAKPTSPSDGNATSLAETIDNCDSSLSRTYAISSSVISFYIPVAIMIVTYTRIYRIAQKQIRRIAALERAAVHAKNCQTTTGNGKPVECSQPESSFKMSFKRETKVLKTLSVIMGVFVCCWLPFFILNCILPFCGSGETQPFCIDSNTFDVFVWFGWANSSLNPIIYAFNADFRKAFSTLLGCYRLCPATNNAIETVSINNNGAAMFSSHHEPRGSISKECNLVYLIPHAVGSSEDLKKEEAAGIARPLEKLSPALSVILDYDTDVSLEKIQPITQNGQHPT
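Tetracycline-induced HEK293 TREx D1 cells, force-coupled to calcium signalling, were dye-loaded with a no-wash calcium kit. Compound was pin-added after a 10 s baseline. Fluorescence was read kinetically at 1 cycle/s for 180 s, with calcium rises flagged as agonism.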
D3 ag: agonists of human D3 dopamine receptor. P35462. D3R DiscoveRx beta-arrestin cells, luminescence, 90 min. max activation, %. 0.58% of 410,000 active; in the data active means max activation above about 30%; further: 0% is about no effect
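Agonist mode: compounds and dopamine controls were applied to plated cells for 90 min at 37 degrees C after an overnight attachment at 1500 cells/well. Luminescent read-out followed 30 - 60 minutes at room temperature with DiscoveRx detection reagent.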
D1 antag: blocks dopamine activation of the human D1 receptor | P21728 | HEK293 TREx D1 cells, calcium flux, dopamine EC80; hits give low values | activity change, negative = inhibition, % at 10 µM | 3.2% of 360,000 active | AID 504652; in the data active means activity change below about -30%; further: on the % scale 0 is the no-effect control and ±100 the full control effect
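Inducible Hek293 Trex D1 cells (tetracycline, overnight, 30 C). Calcium dye 30–90 min RT. Antagonist mode: EC80 dopamine added after 180 s compound read.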
D1 PAM: enhances dopamine response at the human D1 receptor. P21728. HEK293 TREx D1 cells, calcium flux, dopamine EC20 potentiation. potentiation, % at 10 µM. 0.036% of 360,000 active. AID 504651; in the data active means potentiation above about 30%; further: 0% is about no effect
D3 antag: antagonists of human D3 dopamine receptor; AID 652054; 2.5% of 360,000 active; D3R cells, DiscoveRx beta-arrestin luminescence, antagonist mode; hits give low values; P35462; max response, negative = inhibition, %; in the data active means max response below about -50%; inconclusive means no clear call, values can overlap the other calls; further: on the % scale 0 is the no-effect control and ±100 the full control effect
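Cells plated overnight at 1500 cells/well, then exposed to library compounds with dopamine controls for 90 minutes at 37 degrees C. DiscoveRx reagent added for 30–60 minutes at room temperature; luminescence read, quantitative HTS format.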
An asterisk follows results filed as active; ? = inconclusive; · = not tested or not shown. Rows were chosen to be rich in hits. Some 6% of all compounds tested hit in one or more screens of this group.

SMILES	D1 agonist	D3 ag	D1 antag	D1 PAM	D3 antag
COc1ccc(NC(=O)CCCn2nc(C)c3sc4ccccc4c3c2=O)cc1	1	-2	-8	-3	·
O=C1OC(C(=O)Nc2nccs2)Cc2ccccc21 (centres undefined)	1	-11	-40*	1	5
Cc1ccc(SCCOCCN2CCc3ccccc3C2)cc1	3	-11	-3	-8	-105*
CCn1cc(C(=O)NCc2ccccc2)c(=O)c2cc(S(=O)(=O)N3CCCCCC3)ccc21	2	-6	1	4	·
COc1ccc(C)cc1NC(=O)CCN1CCN(C/C=C/c2ccccc2)CC1	3	-15	-4	-1	-52*
CCCC(=O)C1=C(c2cccc(OC)c2)N(C(=O)CCC)n2c(C)nnc2S1	12	2	·	-1	·
COc1ccc(-c2cc3c(=O)n(CC(=O)NCCCN4CCC(Cc5ccccc5)CC4)ncn3n2)cc1	10	-23	2	-6	-101*
CC(C)CN(c1ccccc1)S(=O)(=O)c1nnc(NC(=O)c2ccco2)s1	1	-20	4	0	-86*
CC(=O)Oc1ccc(C(=O)Nc2ccc(S(=O)(=O)N3CCOCC3)cc2)cc1	6	-5	-90*	1	-20
Cc1ccc(C)c(NC(=O)c2nnn(CC(=O)Nc3cccc(C)c3C)c2N)c1	1	40*	3	1	·
COC(=O)C1(C)CCc2cc(OC)ccc2C1=O (centres undefined)	0	-2	-46*	5	17
CC(C)(C)c1ccccc1OCCN1CCCC1	4	-26	-1	-3	-79*
COc1ccc(Cl)cc1NC(=O)CCS(=O)(=O)c1nc(-c2cccs2)cc(C(F)(F)F)n1	5	-18	-35*	0	·
C=CCc1ccc(OCCCCNC(C)CC)c(OC)c1 (centres undefined)	6	-10	-3	-1	-19
CCN(c1ccccc1)S(=O)(=O)c1ccc(C(=O)NCC(=O)Nc2ccc(F)c(F)c2F)cc1	·	-9	·	·	-97*
CCOC(=O)c1cc(C)n(CC2CCC(C(=O)Nc3cc(OC)cc(OC)c3)CC2)c1C (centres undefined)	3	-9	-5	2	·
COc1cc(N=Nc2ccc(Br)cc2)cc(C=O)c1O	·	-3	·	·	-75*
COc1ccc(OC)c(Nc2sc(C(=O)c3ccccc3)c(N)c2S(=O)(=O)c2ccccc2)c1	58*	4	-25	-1	·
CCN(CC)C(=O)C1CCCN(Cc2ccccc2)C1 (centres undefined)	3	-1	11	-20	-23
CCOc1ccc(CCNC(=O)CCCn2c(=O)c3cccn3c3cccnc32)cc1	0	6	-21	2	·
Cc1cccc(CN2CCN(C(=O)c3cccc4ccccc34)CC2)c1	1	2	-7	0	12
CCCCCn1c(=O)[nH]c2cc(C(=O)N3CCN(c4cccc(Cl)c4)CC3)ccc2c1=O	1	14	13	1	·
COc1ccc(CNC(=O)C2CCN(C(=O)N(C)C)CC2)c(OC)c1	0	-8	-18	0	12
Cc1ccc(NC2=CC(=O)C(=O)c3ccccc32)cc1	-1	7	1	1	?
O=C(NCCCOc1cccc(CN2CCCCC2)c1)c1ccc(Cl)c(Cl)c1	4	-38	-5	-4	-98*
SMILES	D1 agonist	D3 ag	D1 antag	D1 PAM	D3 antag
ON=C1c2cc(OCCN3CCCCC3)ccc2-c2ccc(OCCN3CCCCC3)cc21	6	-26	-5	-4	?
Cc1ccc(-c2nnn(CC(=O)N(Cc3cccs3)C(C(=O)NC(C)(C)C)c3ccco3)n2)o1 (centres undefined)	12	-1	5	-12	4
COC(=O)c1ccc(Sc2ccc(C)cc2)c(N)c1	10	-3	-36*	-11	-15
O=C(c1ccc(CN2CCc3ccccc3C2)cc1)N1CCc2ccccc2C1	1	-16	2	-3	-76*
S=C(Nc1cccc(Cl)c1)NC1CC2CCCC(C1)N2C1CCCC1 (centres undefined)	10	2	-10	-11	-29
Cc1ccc(C)c(S(=O)(=O)c2cn(C)c3cc(N4CCCCC4C)c(F)cc3c2=O)c1 (centres undefined)	3	-20	11	2	·
COc1cc(/C=C2/SC(=S)N(Cc3ccccc3)C2=O)cc(Cl)c1O	474*	-5	-25	3	29
COc1ccc(C(=O)NCCN2CCCC2)cc1	5	-11	-15	-2	-54*
COCCNC(=O)C1=CC(c2ccc3c(c2)OCO3)=NS(=O)(=O)N1C	1	-1	0	0	·
CCOC(=O)c1c(C)[nH]c(C)c1S(=O)(=O)NCC(=O)Nc1cccc(C(F)(F)F)c1	5	-12	-40*	1	·
CCOC(=O)N=Nc1c2ccccc2c2nc3no[nH]c3nc12	1	-18	-4	-5	-65*
COc1cc(C(=O)NCCOc2cc(C)ccc2C(C)C)cc(OC)c1OC	4	10	7	0	24
CC(CC(=O)N1CCN(c2ccccc2F)CC1)c1ccccc1 (centres undefined)	4	1	-32*	2	9
O=C(C1CCC(Cn2c(=O)c3sccc3n(Cc3ccccc3)c2=O)CC1)N1CCCCC1 (centres undefined)	3	-14	4	-4	·
Cc1cccc(Nc2nn3c(=O)c4ccccc4nc3s2)c1	1	-1	3	-2	14
S=C(NCCCN1CCOCC1)N1CCN(c2nc(-c3ccc(Cl)cc3)cs2)CC1	1	-6	-55*	-2	-9
Cc1cccc(NC(=O)NC2CC3CCC(C2)N3Cc2ccco2)c1 (centres undefined)	1	-9	8	-6	-7
C=Cc1ccc(CSc2nc(-c3ccc(OC)cc3)nc3c2Cc2c(CO)cnc(C)c2O3)cc1	2	4	4	-1	·
Cc1cc(Nc2cccc(C(F)(F)F)c2)nc2ccc(NC(=O)c3cccc(Cl)c3)cc12	-1	2	-6	-2	·
Cc1ccc(Cl)cc1-n1ncc2c(NCc3ccc(F)cc3)ncnc21	77*	9	-61*	3	·
Cc1noc(C(=O)N2CCN(c3ccc(F)cc3)CC2)c1Cl	2	0	-69*	-3	-3
CCc1nc(SCC(=O)c2ccccc2)c2ccccc2n1	3	5	-13	0	19
Cc1ccc(CCNC(=O)c2nn(C)c3c2CSc2ccccc2-3)cc1	1	-9	5	0	·
COc1cccc(CNC(=O)C2CCN(S(=O)(=O)c3ccc4c(c3)CCCN4C(C)=O)CC2)c1	0	7	10	0	·
CCn1c(=O)cc(SCC(=O)NCc2ccccc2OC)c2ccccc21	2	6	-7	-3	·
COc1ccc(C(=O)COC(=O)C2CCN(S(=O)(=O)c3cccc4cccnc34)CC2)cc1	5	2	-70*	-6	10
COc1ccc(-c2cnc(N)n2CC2CCCO2)cc1 (centres undefined)	0	-13	5	6	?
COc1cccc(OCCCCN2CC(C)OC(C)C2)c1 (centres undefined)	2	-8	-6	-1	-87*
